USP17 inh = human USP17-like deubiquitinase inhibition; inhibition, % at 50 µM; purified USP17, Ub-rhodamine cleavage fluorescence, 3 h; A8MUK1; hit rate 6.5% among 47,000; AID 1645855
USP30 inh = blocks human USP30 ubiquitin-rhodamine cleavage; inhibition, % at 25 µM; purified USP30, Ub-rhodamine cleavage fluorescence; Q70CQ3; hit rate 5.3% among 47,000
Target sequence (Q70CQ3 whole entry, looked up): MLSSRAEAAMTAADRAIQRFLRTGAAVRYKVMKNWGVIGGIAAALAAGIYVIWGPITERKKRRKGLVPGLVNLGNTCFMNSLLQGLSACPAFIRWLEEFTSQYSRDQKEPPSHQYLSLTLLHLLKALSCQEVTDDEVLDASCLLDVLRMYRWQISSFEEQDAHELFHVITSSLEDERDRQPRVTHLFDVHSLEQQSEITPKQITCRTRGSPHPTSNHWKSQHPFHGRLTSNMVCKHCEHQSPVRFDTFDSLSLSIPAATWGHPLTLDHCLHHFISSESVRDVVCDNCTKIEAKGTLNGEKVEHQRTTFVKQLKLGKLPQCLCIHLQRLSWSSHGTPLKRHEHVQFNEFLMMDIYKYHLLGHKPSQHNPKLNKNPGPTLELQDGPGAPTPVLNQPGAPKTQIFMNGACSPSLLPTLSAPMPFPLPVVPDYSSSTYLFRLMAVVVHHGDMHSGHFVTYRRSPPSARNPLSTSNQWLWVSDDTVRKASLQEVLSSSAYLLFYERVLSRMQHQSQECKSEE
* hit, by the source's call; i = inactive; . = not tested or not shown. This is a sample that favours compounds with a hit; in the whole collection about 9.6% have one here. Rule as the data show it: active = inhibition above about 30%; inactive = the rest.

SMILES | USP17 inh | USP30 inh
O=C(NCCCN1CCC(N2CCCCC2)CC1)C1CCCN(S(=O)(=O)N2CCC3(CC2)OCCO3)C1 (stereo not drawn) | -22.4 | -74.3
Cc1ccc(F)cc1NCC(=O)N1CCc2ccccc21 | 9.5 | 13.3
Cn1c(=O)[nH]c2c(C(=O)N3CC=C(c4ccccc4)CC3)snc2c1=O | -1.1 | -49.0
Cc1cc(C)n(CC(=O)NCCc2ccc(Cl)cc2)c(=O)c1C#N | 8.8 | 27.7
CCOC(=O)c1cnn(-c2ccc(C(=O)Nc3cccc(C)c3C)cn2)c1N | 0.3 | -1.1
Cc1ccc(CSc2nc3c(c(N(C)C)n2)CCCC3)cc1 | 14.3 | 33.0*
O=C(NCCc1c[nH]c2ccccc12)C(=O)Nc1ccccc1C(=O)N1CCCC1 | -20.8 | -45.1
Cn1cc(CCCC(=O)NCc2cccc(Cl)c2)c2ccccc21 | -25.5 | -12.3
Cc1ccc(NC(=O)CSc2cc(N3CCCCC3)ncn2)cc1F | -0.2 | 31.0*
COc1ccc(-c2nc(-c3cc4cc(OC)ccc4[nH]c3=O)no2)cc1 | -6.6 | -115.8
NC(N)=NCCC[C@@H](NC(=O)C1CCN(C(=O)[C@@H](Cc2ccccc2)NC(=O)OCc2ccccc2)CC1)C(=O)O | -41.0 | -3.5
COc1ccc(CC(=O)Nc2cc(=O)[nH]c3nc(-c4ccccc4C)nn23)cc1 | 6.1 | -26.8
O=C(c1cccc(F)c1)N1CCC(c2[nH]nc3nccnc23)CC1 | 21.4 | 19.9
COc1ccc(NC(=O)c2ccc(-c3ccc(N4CCOCC4)nn3)cc2)c(OC)c1 | -4.3 | 17.9
Cc1ccc(S(=O)(=O)N=C(c2ccccc2)N2CCCC2)cc1 | 14.1 | 18.1
COc1ccc(NC(=O)c2ccnc(Nc3cccc(C)c3)c2)cc1 | -0.1 | 0.2
CCc1ccc(NC(=O)N2CC[C@@H]3CN(CC)S(=O)(=O)[C@@H]3CC2)cc1 | -1.3 | -2.6
COc1ccc(-c2nnc(SCc3ccc(C#N)cc3)o2)cc1 | -0.1 | 46.3*
Cc1cc(C)n2c(SCC(=O)Nc3ccc(C)c(S(=O)(=O)N4CCCCCC4)c3)nnc2n1 | -4.0 | -29.6
CN(C)C(=O)N1CCN(S(=O)(=O)Cc2ccccc2)CC2(CNC(=O)C2)C1 (stereo not drawn) | 0.9 | 16.6
COc1ccc(-c2noc(C3CCCN3C(=O)Nc3ccccc3Cl)n2)cc1 (stereo not drawn) | 12.2 | 26.9
COc1c(-c2ccccc2)c2ccccc2[nH]c1=O | 1.4 | 6.0
O=C(Nc1cccc(-c2nc3ncccc3o2)c1)c1cccc(-c2cc3ccccc3oc2=O)c1 | 68.0* | 67.2*
CCC(C(=O)Nc1ccc(C)cc1C)n1c(C)nc2onc(C)c2c1=O (stereo not drawn) | 30.9* | 38.3*
COc1cc2ncnc(NCc3ccco3)c2cc1OC | 8.3 | 5.7
SMILES | USP17 inh | USP30 inh
COc1cc(Cl)c(C)cc1NC(=O)c1nc(-c2ccncc2)no1 | 39.6* | 33.6*
Cc1cc(C(F)(F)F)nc(-n2cc(-c3ccccc3)nn2)n1 | 34.5* | 12.7
Cc1ccc(Cn2c(C(=O)O)c(CNCCC3=CCCCC3)c3ccccc32)cc1 | 24.0 | 15.9
O=c1c2cnc3nc(-c4cccnc4)nn3c2ccn1C1CCCCC1 | 0.3 | -4.5
O=C(O)c1c(CNCc2cccnc2)c2ccccc2n1Cc1ccc(F)cc1Cl | 9.0 | -6.9
COc1ccc(CNC(=O)c2ccc(-c3ccc(N4CCCC4)nn3)cc2)c(OC)c1 | 7.5 | 18.9
COc1ccc(Oc2cc3n(c(=O)n2)CCc2cc(OC)c(OC)cc2-3)cc1 | -45.8 | -174.6
Cc1cccc(NC(=O)Cn2c(=O)c3cccnc3n(-c3ccccc3)c2=O)c1C | -15.1 | -45.3
COc1ccccc1NC(=O)c1ccc(S(=O)(=O)N(C)Cc2ccccc2)cc1 | 18.4 | 33.9*
Cc1cccc(OC(C)c2nc(-c3cccnc3)no2)c1 (stereo not drawn) | 12.2 | 8.8
O=C(C1CCN(c2nc3cccnc3s2)CC1)N1CCN(Cc2ccccc2)CC1 | . | 15.0
O=C(CCCn1c(=O)[nH]c2cc(Cl)ccc2c1=O)N1CCc2ccccc2C1 | 54.9* | 26.1
COc1ccc2c(C)c(CC(=O)N[C@@H](Cc3c[nH]c4ccc(O)cc34)C(=O)O)c(=O)oc2c1C | 16.5 | -30.6
Cc1cc(C)c(C(=O)CSc2nnc(-c3cccnc3)n2C)cc1C | 0.1 | 2.0
O=C(Nc1cnc(N2CCCC2)nc1)c1c(F)cccc1Cl | -1.9 | -1.3
COc1ccc2[nH]c(=O)c(CN(C)C(=O)c3ccc([N+](=O)[O-])cc3)cc2c1 | 46.2* | -3.0
O=C(CN1C(=O)NC2(CCCCC2)C1=O)Nc1ccc([N+](=O)[O-])cc1 | 64.6* | 28.0
O=C(CC1N=C(N2CCN(c3ccccc3)CC2)NC1=O)Nc1ccc(Cl)cc1 (stereo not drawn) | -0.5 | 1.8
CC(NS(=O)(=O)c1cccc(Cl)c1)C(=O)O (stereo not drawn) | -0.4 | 30.3*
COc1ccc(NC(=O)Cn2c(=O)n(CCCCC(=O)NCc3ccco3)c(=O)c3ccccc32)cc1Cl | -17.7 | -5.5
Cc1noc(CCCC(=O)N2CCCC(N3CCNC3=O)C2)n1 (stereo not drawn) | -4.2 | -1.1
C[C@@H](NS(=O)(=O)c1ccc(F)c(Cl)c1)C(=O)NCc1cscn1 | -0.7 | -0.2
Cc1nc(-c2ccc(C(=O)O)cc2)cc(C2CCN(S(C)(=O)=O)CC2)n1 | 9.1 | 21.8
Cc1ccc(C)c(N(CC(=O)Nc2ccc3c(c2)OCCO3)S(=O)(=O)c2ccccc2)c1 | 10.0 | 30.4*
COc1cc(OC)c2c(=O)cc(-c3ccccc3)oc2c1OC | 1.0 | 36.8*
SMILES | USP17 inh | USP30 inh
COc1ccccc1OCC(=O)NCc1cc(-c2ccc(F)cc2)on1 | -6.3 | -22.0
COc1ccc2nc(C(=O)NCc3ccccc3)cn2n1 | -10.6 | -13.0
Cc1cc2cc(CCNC(=O)c3ccc(F)cc3)c(=O)[nH]c2cc1C | 2.1 | 11.4
Cc1ccccc1N1CC(c2nnc(NC(=O)Cc3ccc(Cl)cc3)s2)CC1=O (stereo not drawn) | 2.0 | 16.7
CCOC(=O)Cn1c(=O)c(C(=O)NC(=O)OCC)cn(Cc2cccs2)c1=O | 21.9 | 30.7*
CNc1cccc(C2CN(C(=O)c3n[nH]c4c3CCC4)CCO2)n1 (stereo not drawn) | -5.2 | -6.5
CCc1ccc(-c2nc(SC(C)C(=O)NC3CCCc4ccccc43)n[nH]2)cc1 (stereo not drawn) | 48.4* | 39.6*
Cc1nc(C(=O)N[C@@H](C)C(=O)NCc2ccc3c(c2)OCO3)cc2c1[nH]c1ccccc12 | 57.0* | 9.4
CCCCCCCC1OC(=O)Cc2cc(O)c(O)c(O)c21 (stereo not drawn) | 95.6* | 62.9*
Cc1cc2cc(CCNC(=O)/C=C\c3ccccc3)c(=O)[nH]c2cc1C | 18.0 | -10.5
COc1cccc(C(=O)N2c3ncnn3C(c3ccccc3)CC2c2ccccc2)c1 (stereo not drawn) | 4.5 | 24.4
O=C1NC2(CCCCCC2)C(=O)N1Cc1nc(-c2ccc(Cl)cc2)no1 | 39.5* | -33.9
CCc1cccc(NC(=O)Cn2c(=O)nc(N3CCCCC3)c3ccccc32)c1 | 42.9* | 9.0
CCc1c(C)sc(NC(=O)c2cccc(Oc3ccccc3)c2)c1C(=O)N1CCOCC1 | -1.5 | 0.3
COc1cccc2cc(C(=O)NC3CNC(=O)C3)oc12 (stereo not drawn) | -4.6 | -6.3
Cc1cccc(C(=O)N2C[C@H](Oc3ccccn3)[C@H]3OCCC[C@H]32)n1 | -38.0 | -32.4
